From PubChem BioAssay (NCATS)
Where “and” joins values, the source holds several entries; their conditions need not be identical. Equal entries are not always repeated. Records with an inconclusive call do not appear. Calls of active or inactive are those of the source. Unless noted, calls come from the whole dose curve; as a rule, active = well fitted curve in either direction with a large enough effect (not every such curve was filed as active); inconclusive = small, poorly fitted or top-dose-only effect, or another doubt; inactive = flat fitted curve, though single readings scatter.

What was measured:
[1] = AP1 Signaling Pathway (AID 357); details: ME-180 AP-1-bla reporter, EGF-induced, beta-lactamase ratio, 5 h;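 note: ME-180 reporter cells stimulated with EGF at its EC50 level; % is set by controls: 0 for no effect and ±100 for the full control effect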
Outline: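 Beta-lactamase reporter under AP-1 response element, ME-180 background. Stimulus: EC50 EGF. Compound exposure 5 h, 37 °C. Detection: CCF4, 2.5 h RT, 460/530 nm. Values: AC50 from titration.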

[2] = molecular target: Cytochrome P450 1A2 (Homo sapiens) (UniProt P05177); experiment: p450-cyp1a2 (AID 410; calls by dose curve; note: potency is the fitted concentration of half-maximal effect;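 for activity change, negative = inhibition: -100% = full effect of reference inhibitor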); details: recombinant CYP1A2, luciferin-ME demethylation, luminescence; series mostly up to 57 µM
Chain of Cytochrome P450 1A2 (Homo sapiens) (P05177 whole entry, looked up): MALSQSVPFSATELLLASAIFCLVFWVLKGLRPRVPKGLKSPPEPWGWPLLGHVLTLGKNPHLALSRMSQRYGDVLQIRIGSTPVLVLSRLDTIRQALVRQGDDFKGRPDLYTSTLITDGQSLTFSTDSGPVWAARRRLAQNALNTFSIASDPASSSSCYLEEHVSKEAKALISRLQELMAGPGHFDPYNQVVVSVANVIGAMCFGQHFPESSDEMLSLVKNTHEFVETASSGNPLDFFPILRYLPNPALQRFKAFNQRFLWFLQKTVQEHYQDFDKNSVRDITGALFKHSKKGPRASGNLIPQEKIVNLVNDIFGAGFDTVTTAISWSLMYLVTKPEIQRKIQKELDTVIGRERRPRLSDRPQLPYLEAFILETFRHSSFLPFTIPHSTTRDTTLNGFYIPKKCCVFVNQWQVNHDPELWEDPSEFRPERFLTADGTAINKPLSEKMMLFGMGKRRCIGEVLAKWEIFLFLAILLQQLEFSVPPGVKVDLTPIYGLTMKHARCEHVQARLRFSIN
Outline: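 20nM CYP1A2, 100uM Luciferin-ME (=Km), 100mM KPO4; cpd 10 min RT; +NADPH regen, 60 min RT; stop/detect 20 min; luminescence. Normalized to furafylline 57 uM = full inhibition.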

[3] = NFAT Signaling Pathway (AID 444); details: Jurkat NFAT-bla M1, carbachol, beta-lactamase ratio, 5 h;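 note: carbachol stimulus at about its EC50 of 1 µM final; % is set by controls: 0 for no effect and ±100 for the full control effect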
Outline: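 Read-out: CCF4 FRET ratio (460 nm/530 nm) after 1 h RT dye loading, used for %activity and AC50 from titration series. Cells: Jurkat NFAT-β-lactamase/M1 line, treated with compound plus 1 uM carbachol for 5 h, 37 °C.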

[4] = Stat Signaling Pathway (AID 446); details: ME-180 (cervical carcinoma) SIE beta-lactamase reporter, IL-6 stimulated, 5 h;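 note: ME-180 cervical cancer cells given 40 pM IL-6 alongside compound; SIE-controlled beta-lactamase reporter measured as 460/530 nm FRET emission ratio; % is set by controls: 0 for no effect and ±100 for the full control effect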
Outline: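 FRET read-out (405 nm excitation, 460/530 nm emission) of a beta-lactamase reporter under a STAT-inducible element in ME-180 cervical carcinoma cells. Cells with compound receive 40 pM IL-6 for 5 h. Values are normalised to AC90 stimulation and AC90 JAK-inhibitor controls.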

[5] = molecular target: Glucocorticoid receptor (Homo sapiens) (UniProt P04150); experiment: GR-GFP Redistribution (AID 450;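 active = compounds whose dose series gives a full or clear partial fitted curve of increased nuclear translocation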; note: potency is the fitted concentration of half-maximal effect); details: U2OS GR-GFP nuclear translocation, laser cytometry, 2 h
Chain of Glucocorticoid receptor (Homo sapiens) (P04150 whole entry, looked up, the tested form may be a part): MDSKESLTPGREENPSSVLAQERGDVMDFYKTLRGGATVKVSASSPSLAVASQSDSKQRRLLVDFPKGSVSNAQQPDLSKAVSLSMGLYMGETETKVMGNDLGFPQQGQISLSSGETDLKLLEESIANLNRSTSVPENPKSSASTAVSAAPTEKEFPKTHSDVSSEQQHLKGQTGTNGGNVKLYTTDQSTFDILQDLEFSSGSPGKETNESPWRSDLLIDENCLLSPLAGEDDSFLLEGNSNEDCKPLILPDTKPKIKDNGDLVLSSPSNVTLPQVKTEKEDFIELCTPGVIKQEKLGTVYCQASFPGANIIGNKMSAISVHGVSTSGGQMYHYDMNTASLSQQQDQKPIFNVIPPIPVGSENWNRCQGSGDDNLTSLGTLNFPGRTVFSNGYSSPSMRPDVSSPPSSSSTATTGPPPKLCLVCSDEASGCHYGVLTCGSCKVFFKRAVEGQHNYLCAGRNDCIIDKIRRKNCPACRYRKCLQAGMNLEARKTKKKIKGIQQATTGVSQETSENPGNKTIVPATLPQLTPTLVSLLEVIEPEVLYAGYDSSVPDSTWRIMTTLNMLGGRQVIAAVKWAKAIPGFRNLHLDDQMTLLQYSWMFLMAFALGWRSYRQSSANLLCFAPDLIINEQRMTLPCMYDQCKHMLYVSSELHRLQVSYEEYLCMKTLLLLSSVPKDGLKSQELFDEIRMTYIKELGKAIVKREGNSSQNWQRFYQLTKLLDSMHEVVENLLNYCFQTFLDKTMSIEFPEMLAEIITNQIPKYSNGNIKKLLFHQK

[6] = molecular target: Glucocorticoid receptor (Homo sapiens) (UniProt P04150); experiment: GR-EFC Redistribution (AID 451; calls by dose curve; note: potency is the fitted concentration of half-maximal effect); details: CHO-K1 GR-EFC translocation, beta-gal luminescence, 2 h
Outline: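 Translocation of GR-ED fusion to nuclear EA restores b-gal, read by luminescence after 1 h room-temperature detection. Engineered CHO-K1 biosensor cells, 1,000/well, exposed 2 h at 37 C to titrations up to 46 uM final.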

[7] = molecular target: Mitogen-activated protein kinase 10 (Mus musculus) (UniProt Q61831); experiment: JNK3 AlphaScreen Assay (AID 530); details: JNK3 lysate, c-Jun phosphorylation; series mostly up to 57.1 µM;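 note: kinase came from lysate of stimulated human HepG2 cells; signal reports phosphorylation of biotinylated GST-cJun 1-79 at Ser73 with 10 µM ATP; % is set by controls: 0 for no effect and ±100 for the full control effect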
Outline: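 Kinase buffer: 20 mM Tris-HCl pH 7.6, 10 mM MgCl2, 1 mM DTT, 0.1 mM Na3VO4, 0.01% Tween-20; ATP 10 uM. Substrate biotin-GST-cJun(1-79), enzyme from activated HepG2 lysates. Detection by Ser73 phospho-antibody AlphaScreen.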

[8] = molecular target: 3',5'-cyclic-AMP phosphodiesterase 4B (Homo sapiens) (UniProt Q07343); experiment: qHTS Assay for Inhibitors of PDE-IV (AID 607; active = well fitted activation curve with a large enough effect in the main read-out, with a control signal flat, not every such curve was filed as active; note: % of control where 0% means no effect); details: HEK293 ACTOne CNG channel cells, membrane potential fluorescence; series mostly up to 22.9 µM
Chain of 3',5'-cyclic-AMP phosphodiesterase 4B (Homo sapiens) (Q07343 whole entry, looked up): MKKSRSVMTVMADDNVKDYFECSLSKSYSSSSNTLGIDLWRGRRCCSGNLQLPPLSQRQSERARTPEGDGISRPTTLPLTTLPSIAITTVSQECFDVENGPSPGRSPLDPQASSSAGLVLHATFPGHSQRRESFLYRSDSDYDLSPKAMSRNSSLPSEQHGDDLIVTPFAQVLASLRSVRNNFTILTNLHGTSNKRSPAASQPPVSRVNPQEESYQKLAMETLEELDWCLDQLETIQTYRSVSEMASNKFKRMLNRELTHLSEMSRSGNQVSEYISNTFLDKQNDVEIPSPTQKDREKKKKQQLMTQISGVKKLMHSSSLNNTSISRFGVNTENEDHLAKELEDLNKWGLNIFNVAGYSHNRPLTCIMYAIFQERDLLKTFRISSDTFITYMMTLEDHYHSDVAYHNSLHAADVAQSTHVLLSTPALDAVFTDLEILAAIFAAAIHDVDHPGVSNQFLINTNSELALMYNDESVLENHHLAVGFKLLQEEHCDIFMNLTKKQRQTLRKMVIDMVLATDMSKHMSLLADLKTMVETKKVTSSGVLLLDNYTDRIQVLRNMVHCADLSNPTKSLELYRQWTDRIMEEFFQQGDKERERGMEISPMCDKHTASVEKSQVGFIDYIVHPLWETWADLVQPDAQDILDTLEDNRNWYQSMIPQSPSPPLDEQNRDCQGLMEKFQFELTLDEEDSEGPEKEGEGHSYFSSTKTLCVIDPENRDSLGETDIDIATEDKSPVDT
Outline: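 Cell-based read-out of cAMP via a modified cyclic nucleotide-gated channel and membrane potential dye (535/590 nm) in HEK293 cells expressing PDE4 endogenously. Compounds tested up to 22.9 uM final; 100 uM RO 20-1724 reference.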

[9] = molecular target: Guanine nucleotide-binding protein G(i) subunit alpha-1 (Homo sapiens) (UniProt P63096); experiment: qHTS Assay for Inhibitors of RGS12 GoLoco Motif Activity (Green Fluorophore) (AID 879; active = well fitted curve in the direction sought with a large enough effect; an effect the other way counts as inactive or inconclusive;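 note: 0% = labeled peptide with Gαi1 and full inhibition = labeled peptide alone without protein; negative values mean loss of peptide binding seen as reduced polarization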); details: Galphai1/FITC-RGS12 GoLoco peptide, fluorescence polarization; series mostly up to 57.1 µM
Chain of Guanine nucleotide-binding protein G(i) subunit alpha-1 (Homo sapiens) (P63096 whole entry, looked up): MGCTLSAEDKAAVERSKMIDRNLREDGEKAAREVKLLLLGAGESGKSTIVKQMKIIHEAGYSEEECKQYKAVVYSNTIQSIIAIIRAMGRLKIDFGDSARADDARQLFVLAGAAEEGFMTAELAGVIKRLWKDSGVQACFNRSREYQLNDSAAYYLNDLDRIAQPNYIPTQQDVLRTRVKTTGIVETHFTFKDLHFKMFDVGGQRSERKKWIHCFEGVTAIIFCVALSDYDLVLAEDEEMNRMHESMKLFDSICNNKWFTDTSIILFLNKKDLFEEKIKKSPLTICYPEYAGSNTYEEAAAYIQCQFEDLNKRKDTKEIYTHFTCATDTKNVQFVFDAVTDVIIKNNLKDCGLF
Outline: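 A drop in FITC polarization marked displacement of the FITC-tagged RGS12 GoLoco peptide (10 nM) from Gαi1 (50 nM). Compounds were incubated 10 min at room temperature in Tris pH 7.5 buffer containing 150 mM NaCl, 0.1 mM GDP and 0.05% NP40; unlabeled peptide titration served as control.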

[10] = molecular target: Pyruvate kinase (Leishmania mexicana) (UniProt Q27686); experiment: qHTS Validation Assay for Inhibitors of Leishmania Mexicana Pyruvate Kinase (AID 945; active = well fitted curve in the direction sought with a large enough effect; an effect the other way counts as inactive or inconclusive;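 note: 0% = DMSO only neutral control wells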); details: purified L. mexicana pyruvate kinase, enzyme activity, E451W mutant enzyme; series mostly up to 57.5 µM
Chain of Pyruvate kinase (Leishmania mexicana) (Q27686 2-499 E452W): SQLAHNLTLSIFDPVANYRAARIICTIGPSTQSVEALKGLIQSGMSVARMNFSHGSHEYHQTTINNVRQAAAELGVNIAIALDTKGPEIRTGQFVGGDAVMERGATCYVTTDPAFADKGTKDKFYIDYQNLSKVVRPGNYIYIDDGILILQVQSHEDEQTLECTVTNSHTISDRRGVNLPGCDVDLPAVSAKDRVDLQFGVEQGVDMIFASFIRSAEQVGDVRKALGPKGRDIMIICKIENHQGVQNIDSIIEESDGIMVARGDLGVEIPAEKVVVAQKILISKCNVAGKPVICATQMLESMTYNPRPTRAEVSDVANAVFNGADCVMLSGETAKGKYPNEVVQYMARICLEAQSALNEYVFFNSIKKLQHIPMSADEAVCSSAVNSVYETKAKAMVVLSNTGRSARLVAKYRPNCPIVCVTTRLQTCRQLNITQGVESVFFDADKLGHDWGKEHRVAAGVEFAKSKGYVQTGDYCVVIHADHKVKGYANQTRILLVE
Outline: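 Read-out: luminescence from PKLight stop/detection reagent, data normalized to DMSO. Reaction: 0.2 nM E451W LmPYK, 0.5 mM PEP, 0.1 mM ADP, pH 7.2, 1 h room temperature.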

[11] = molecular target: Pyruvate kinase PKM (Homo sapiens) (UniProt P14618); experiment: qHTS Assay for Activators of Human Muscle Pyruvate Kinase (AID 954; active = well fitted curve in the direction sought with a large enough effect, not every such curve was filed as active;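 note: 0% = uninhibited enzyme and -100% = no enzyme or full thiadiazolimine inhibition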); details: purified human muscle pyruvate kinase, luciferase-coupled luminescence, 1 h; series mostly up to 57.5 µM
Chain of Pyruvate kinase PKM (Homo sapiens) (P14618 whole entry, looked up): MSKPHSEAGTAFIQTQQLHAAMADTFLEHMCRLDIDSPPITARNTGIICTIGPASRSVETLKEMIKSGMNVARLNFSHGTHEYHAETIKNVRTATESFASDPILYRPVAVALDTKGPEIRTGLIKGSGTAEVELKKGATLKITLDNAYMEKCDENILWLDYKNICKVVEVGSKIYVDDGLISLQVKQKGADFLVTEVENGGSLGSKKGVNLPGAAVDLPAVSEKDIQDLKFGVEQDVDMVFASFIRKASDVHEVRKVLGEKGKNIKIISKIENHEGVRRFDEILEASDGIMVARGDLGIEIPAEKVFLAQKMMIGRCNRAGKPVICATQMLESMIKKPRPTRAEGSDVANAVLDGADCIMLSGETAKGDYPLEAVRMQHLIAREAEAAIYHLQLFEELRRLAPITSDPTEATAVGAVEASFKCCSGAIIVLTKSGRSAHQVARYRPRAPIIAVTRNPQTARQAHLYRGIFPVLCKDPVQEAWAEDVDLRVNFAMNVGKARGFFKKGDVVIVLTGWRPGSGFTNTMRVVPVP
Outline: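 ATP production by PKM2 detected via luciferase luminescence after 1 h room-temperature reaction (0.1 nM enzyme, PEP at Km 0.5 mM, ADP 0.1 mM, pH 7.2 imidazole buffer). Inhibition scaled to no-enzyme control; activation referenced to 0.3 nM enzyme wells.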

[12] = qHTS Assay for Lipid Storage Modulators (AID 1519; calls by dose curve); details: Drosophila S3 cells, BODIPY lipid droplet/cell ratio, laser cytometry, cells loaded with oleic acid; for activity change, negative = inhibition: at 25.7 µM (top of the series)
Outline: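 Cells seeded at 5,000 per well were treated with compounds over a concentration series and loaded with oleic acid (400 uM, as added). Lipid droplet fluorescence (488 nm excitation, 500-530 nm channel) was read by laser-scanning cytometry and normalized to 20 uM Triacsin C.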

[13] = molecular target: Ubiquitin carboxyl-terminal hydrolase 1 (Homo sapiens) (UniProt O94782); experiment: Inhibitors of USP1/UAF1: Pilot qHTS (AID 504865; active = well fitted curve in the direction sought with a large enough effect; an effect the other way counts as inactive or inconclusive;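 note: rhodamine fluorescence freed from ubiquitin-rhodamine substrate followed over time; top concentration of the series differs between compounds; % is set by controls: 0 for no effect and ±100 for the full control effect; nearly all actives have a fitted effect of over 35% in size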); details: purified USP1/UAF1, Ub-rhodamine cleavage fluorescence; series mostly up to 54.9 µM
Chain of Ubiquitin carboxyl-terminal hydrolase 1 (Homo sapiens) (O94782 whole entry, looked up): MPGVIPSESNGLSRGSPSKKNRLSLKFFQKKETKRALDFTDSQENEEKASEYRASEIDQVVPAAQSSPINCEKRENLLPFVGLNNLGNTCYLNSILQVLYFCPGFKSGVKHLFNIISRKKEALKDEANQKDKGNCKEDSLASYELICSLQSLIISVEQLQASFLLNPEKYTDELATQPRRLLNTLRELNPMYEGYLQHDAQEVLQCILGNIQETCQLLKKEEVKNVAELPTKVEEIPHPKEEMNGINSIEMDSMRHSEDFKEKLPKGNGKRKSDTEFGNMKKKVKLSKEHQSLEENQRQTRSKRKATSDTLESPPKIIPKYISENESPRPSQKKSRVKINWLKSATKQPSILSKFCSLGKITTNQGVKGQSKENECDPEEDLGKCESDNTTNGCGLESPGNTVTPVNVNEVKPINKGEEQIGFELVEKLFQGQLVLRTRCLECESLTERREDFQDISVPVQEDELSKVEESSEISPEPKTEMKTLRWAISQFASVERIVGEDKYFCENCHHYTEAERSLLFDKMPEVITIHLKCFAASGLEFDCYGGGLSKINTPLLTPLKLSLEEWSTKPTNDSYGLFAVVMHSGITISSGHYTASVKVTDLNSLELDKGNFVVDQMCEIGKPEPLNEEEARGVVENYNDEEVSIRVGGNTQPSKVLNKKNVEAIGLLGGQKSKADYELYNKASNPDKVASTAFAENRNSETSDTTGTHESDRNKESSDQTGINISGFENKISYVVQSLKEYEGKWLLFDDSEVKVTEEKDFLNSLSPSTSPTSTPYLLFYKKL
Outline: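 USP1/UAF1 complex at 1 nM preincubated 15 min at room temperature with compound, then Ub-Rho substrate added at 150 nM final. Fluorescence (480/540 nm) read kinetically in 50 mM HEPES pH 7.8, 0.5 mM EDTA, 1 mM TCEP, 0.1 mg/ml BSA, 0.01% Tween-20.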

[14] = molecular target: ATP-dependent 6-phosphofructokinase (Trypanosoma brucei brucei) (UniProt O15648); experiment: qHTS Assay to Find Inhibitors of T. brucei phosphofructokinase: hit validation (AID 492961; active = well fitted curve in the direction sought with a large enough effect; an effect the other way counts as inactive or inconclusive); details: T. brucei PFK, ADP-Glo luminescence; series mostly up to 24.3 µM
Outline: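 Measures ADP output of PFK (1.25 nM) at 0.1 mM ATP, 0.5 mM F6P, pH 8.0 TEA buffer with 5 mM MgCl2. No-enzyme wells define full inhibition; uninhibited enzyme wells define zero.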

[15] = molecular target: Luciferin 4-monooxygenase (Photinus pyralis) (UniProt P08659); experiment: Biochemical firefly luciferase enzyme assay for NPC (AID 624030; active = well fitted curve in the direction sought with a large enough effect; an effect the other way counts as inactive or inconclusive;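 note: purified P. pyralis luciferase at 10 nM with luciferin and ATP substrate; 0% = DMSO and -100% = full luciferase inhibition by PTC124 control; nearly all actives have a fitted effect of over 70% in size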); details: purified P. pyralis luciferase, luminescence, 5 min; series mostly up to 58.6 µM
Chain of Luciferin 4-monooxygenase (Photinus pyralis) (P08659 whole entry, looked up): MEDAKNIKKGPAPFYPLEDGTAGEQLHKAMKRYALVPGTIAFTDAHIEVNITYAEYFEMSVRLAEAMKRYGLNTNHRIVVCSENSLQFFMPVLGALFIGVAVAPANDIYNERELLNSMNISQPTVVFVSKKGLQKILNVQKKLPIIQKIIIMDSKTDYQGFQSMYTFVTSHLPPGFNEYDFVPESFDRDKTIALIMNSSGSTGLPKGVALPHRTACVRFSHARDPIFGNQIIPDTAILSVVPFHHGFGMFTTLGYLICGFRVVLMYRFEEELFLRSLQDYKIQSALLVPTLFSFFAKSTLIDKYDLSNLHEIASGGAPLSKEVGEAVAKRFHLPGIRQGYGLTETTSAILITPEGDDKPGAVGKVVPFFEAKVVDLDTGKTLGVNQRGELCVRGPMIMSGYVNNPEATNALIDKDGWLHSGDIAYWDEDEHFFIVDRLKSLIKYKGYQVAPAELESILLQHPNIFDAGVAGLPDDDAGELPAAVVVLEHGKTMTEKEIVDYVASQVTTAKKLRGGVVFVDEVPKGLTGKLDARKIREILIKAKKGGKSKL
Outline: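 Direct inhibition of firefly luciferase enzyme (10 nM final, 50 mM Tris Acetate) assessed by luminescence within 5 minutes. Percent activity scaled between DMSO and PTC124 positive control, with concentration-effect curves classified by fit quality and response.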

[16] = qHTS profiling for inhibitors of Plasmodium falciparum proliferation (AID 504749; active = well fitted curve in the direction sought with a large enough effect; an effect the other way counts as inactive or inconclusive;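 note: 0% = DMSO vehicle and full inhibition = artemisinin control; nearly all actives have a fitted effect of over 60% in size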); details: P. falciparum in erythrocytes, SYBR Green DNA, 72 h, at 12.8 µM (top of the series)
Outline: (§1)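 In a 72 h erythrocytic culture (37 C, humidified, 5% CO2) at 2.5% hematocrit and 0.3% starting parasitemia, compounds were tested; SYBR Green I in detergent lysis buffer stained parasite DNA overnight.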

AS120 = experiment: as above; details: P. falciparum in erythrocytes, SYBR Green DNA, 72 h; series mostly up to 28.7 µM
Outline: as §1

CP238 = experiment: as above; details: P. falciparum in erythrocytes, SYBR Green DNA, 72 h; series mostly up to 12.8 µM
Outline: as §1

CP265 = experiment: as above; details: P. falciparum in erythrocytes, SYBR Green DNA, 72 h; series mostly up to 12.8 µM
Outline: as §1

FAB9 = experiment: as above; details: P. falciparum in erythrocytes, SYBR Green DNA, 72 h; series mostly up to 12.8 µM
Outline: as §1

[17] = at 7.69 µM (top of the series) unless noted
[18] = measured here: cell count channel max response
[19] = measured here: lipid channel max response

C[C@@H](C[N+](C)(C)C)OC(N)=O
-3.27%: max response [12, 19]
inactive: activity change, negative = inhibition ([1]; at 17.2 µM (top of the series)) 2.54% | activity change, negative = inhibition ([1]; at 38 µM (top of the series)) 13.3% | Potency [2] | activity change, negative = inhibition ([3]; at 17.2 µM (top of the series)) 9.21% | activity change, negative = inhibition ([3]; at 38 µM (top of the series)) 17.1% | activity, negative = inhibition [4, 17] -3.42% [at 17.2 µM] | Potency [5] > 46 µM and > 20.6 µM | Potency [6] > 46 µM and > 20.6 µM | Potency [7] | Potency [8] | Potency [9] | outcome [10] | outcome [11] | activity change, negative = inhibition [12] -1.39% | Potency [13]
-0.356%: max response [12, 18]

CC(=O)O[C@@H](C)C[N+](C)(C)C
inactive: activity change, negative = inhibition ([1]; at 17.2 µM (top of the series)) 20.9% | activity change, negative = inhibition ([1]; at 38 µM (top of the series)) 13.8% | Potency [2] | activity, negative = inhibition ([4]; at 17.2 µM (top of the series)) -1.77% | activity, negative = inhibition ([4]; at 38 µM (top of the series)) 30.8% | Potency [5] > 46 µM and > 20.6 µM | Potency [6] > 46 µM and > 20.6 µM | Potency [7] | Potency [9] | outcome [10] | outcome [11] | activity change, negative = inhibition [12] -1.12% | outcome [14] | Potency [13] | outcome [15] | activity, negative = inhibition ([16]; parasite line A) 0.161% | activity, negative = inhibition ([16]; parasite line B) 7.9% | Potency (AS120) | Potency (CP238) | Potency (CP265) | Potency (FAB9)
-2.61%: max response [12, 18]
-4.64%: max response [12, 19]

CN(C)CCO[C@](C)(c1ccccc1)c1ccccn1
16.6%: max response [12, 18]
17.9%: max response [12, 19]
inactive: activity change, negative = inhibition ([1]; at 17.2 µM (top of the series)) 4.7% | activity change, negative = inhibition ([1]; at 38 µM (top of the series)) 3.93% | Potency [2] | activity, negative = inhibition ([4]; at 17.2 µM (top of the series)) -3.9% | activity, negative = inhibition ([4]; at 38 µM (top of the series)) 8.94% | Potency [7] | Potency [8] | Potency [9] | outcome [10] | outcome [11] | activity change, negative = inhibition [12] 0.849% | Potency [13] | outcome [15]

O=C(O)/C=C\c1ccc(O)c(O)c1
inactive: activity change, negative = inhibition ([1]; at 17.2 µM (top of the series)) -12.5% | activity change, negative = inhibition ([1]; at 38 µM (top of the series)) -5.91% | Potency [2] | activity change, negative = inhibition [3, 17] -7.46% [at 38 µM] | activity, negative = inhibition ([4]; at 17.2 µM (top of the series)) 3.52% | activity, negative = inhibition ([4]; at 38 µM (top of the series)) 10.1% | Potency [5] > 46 µM and > 20.6 µM | Potency [6] > 46 µM and > 20.6 µM | Potency [7] | Potency [8] | activity change, negative = inhibition [12] -3.56% | Potency [13]
-2.45%: max response [12, 19]
-1.26%: max response [12, 18]

CN1[C@@H](CC(=O)c2ccccc2)CCC[C@@H]1C[C@@H](O)c1ccccc1
-6.75%: max response [12, 19]
inactive: activity change, negative = inhibition ([1]; at 17.2 µM (top of the series)) -1.05% | activity change, negative = inhibition ([1]; at 38 µM (top of the series)) 6.06% | activity, negative = inhibition ([4]; at 17.2 µM (top of the series)) 0.159% | activity, negative = inhibition ([4]; at 38 µM (top of the series)) -8.54% | Potency [7] | Potency [8] | Potency [9] | outcome [10] | outcome [11] | activity change, negative = inhibition [12] -0.989% | Potency [13]
active: Potency [2] 31.6 µM and 5.01 µM
-6.57%: max response [12, 18]
